In PubChem BioAssay (NCATS) one finds activation and Potency data, which are given here for 39 molecules.

Inconclusive results are not listed. Active and inactive are the calls of the source. Calls come from the whole dose curve; as a rule, active = well fitted activation curve with a large enough effect; inconclusive = small, poorly fitted or top-dose-only effect; inactive = no such curve, though single readings can be large or run the other way.
Potency is the fitted concentration of half-maximal effect.

Sequence of Cellular tumor antigen p53 (Homo sapiens) (P04637 whole entry, looked up): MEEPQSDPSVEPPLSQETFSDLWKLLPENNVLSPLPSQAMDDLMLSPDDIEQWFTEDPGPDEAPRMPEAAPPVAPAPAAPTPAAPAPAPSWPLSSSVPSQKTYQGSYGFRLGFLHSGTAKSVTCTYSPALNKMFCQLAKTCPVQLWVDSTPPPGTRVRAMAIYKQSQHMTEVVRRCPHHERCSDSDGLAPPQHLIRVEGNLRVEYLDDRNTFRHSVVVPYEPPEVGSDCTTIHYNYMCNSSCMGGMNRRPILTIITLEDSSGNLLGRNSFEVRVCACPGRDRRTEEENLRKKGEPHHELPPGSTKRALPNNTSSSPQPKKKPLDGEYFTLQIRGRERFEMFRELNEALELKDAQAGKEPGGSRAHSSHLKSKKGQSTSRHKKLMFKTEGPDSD

For this test, the target named is Cellular tumor antigen p53 (Homo sapiens) (UniProt P04637). As to the kind of experiment: Primary qHTS for small molecule compounds that upregulate eGFP-tagged delta133p53alpha (in N-terminal) cells. (AID 2060322).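 For activation: series mostly up to about 56 µM; 0% = DMSO vehicle and 100% = reference activator.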 Note: nearly all actives have a fitted effect of over 75% in size. The note with it: NCI-H358 eGFP-delta133p53alpha fluorescence, 24 h; activation: hits give high values. The gist of the method:
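NCI-H358 cells pre-induced 24 h with 10 ng/ml doxycycline to express N-terminal eGFP-delta133p53alpha, then dosed 24 h at 37C without doxycycline; fixed, Hoechst-stained, GFP intensity by laser scanning cytometry, normalized to DMSO (0%) and 57.5 uM 5-azacytidine (100%).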
Turning to `C[N+]1(C)[C@@H]2CC[C@H]1CC(OC(=O)C(CO)c1ccccc1)C2` (some centres undefined), the activation was 25.4% (inactive). With `O=[N+]([O-])c1cc([N+](=O)[O-])c2ccccc2c1`, the activation was -5.02% (inactive). With `C#C[C@]1(O)C=C[C@@H]2[C@@H]3CCC4=CC(=O)CC[C@@H]4[C@H]3CC[C@@]21CC`, the activation is -3.53% (inactive).

For `COc1ccc2c3c1O[C@H]1[C@H](O)CC[C@H]4[C@@H](C2)N(C)CC[C@@]341`, the activation was 16.4% (inactive).

With `NC(=O)CS(=O)C(c1ccccc1)c1ccccc1` (centres undefined), the activation is -6.21% (inactive). On to `Oc1cc(Cl)ccc1Oc1ccc(Cl)cc1Cl`, for which the Potency was 51.4 µM (active). In the case of `Nc1ccccc1`, the activation is -8.47% (inactive).

Regarding `CCOC(=O)C1(c2ccccc2)CCN(CCC(C#N)(c2ccccc2)c2ccccc2)CC1`, the activation was -1.69% (inactive).

For `COc1cccc([C@@]2(O)CCCC[C@@H]2CN(C)C)c1`, the activation was 13.4% (inactive).

For the molecule `OC(O)C(Cl)(Cl)Cl`, the activation is -29.9% (inactive). In the case of `C[C@H](N)[C@H](O)c1ccc(O)c(O)c1`, the activation is -36.8% (inactive).

`CC1OC(C)OC(C)O1` (centres undefined): the activation was 6.21% (inactive). Same read-out and setting: for `O=[N+]([O-])c1ccc([As](=O)(O)O)cc1` the value was -14.2% (inactive); for `O=C1OC(CCN2CCCCC2)OC1(c1ccccc1)c1ccccc1` (centres undefined), -20.9% (inactive).

In the case of `CC[N+]1(C)CCCC(OC(=O)C(O)(c2ccccc2)c2ccccc2)C1` (centres undefined), the activation was 8.47% (inactive).

In the case of `O=C1CN2CCOC2(c2ccccc2Cl)c2cc(Cl)ccc2N1` (centres undefined), the activation is 14.2% (inactive). For the molecule `CC(=O)[O][Hg][c]1ccccc1`, the Potency was 8.71 µM (active). Take `C[C@]12Cc3nonc3C[C@@H]1CC[C@@H]1[C@@H]2CC[C@@]2(C)[C@H]1CC[C@]2(C)O`: the activation was 7.34% (inactive). For `COc1cc2cc(c1Cl)N(C)C(=O)C[C@H](OC(=O)C(C)C)[C@]1(C)O[C@H]1[C@H](C)[C@@H]1C[C@@](O)(NC(=O)O1)[C@H](OC)C=CC=C(C)C2`, the activation is 0.447% (inactive). On to `O=C1OC(c2ccc(O)c(S(=O)(=O)O)c2)(c2ccc(O)c(S(=O)(=O)O)c2)c2c(Br)c(Br)c(Br)c(Br)c21`, for which the activation is 25.4% (inactive).

Turning to `Nc1ccc([As](=O)(O)O)cc1`, the activation was -5.02% (inactive). For the molecule `O=C(CCCCl)c1ccc(F)cc1`, the activation was -10.9% (inactive). Same read-out and setting: under `O=C1CCC[C@@H]2[C@H]3CCCN4CCC[C@@H](CN12)[C@@H]34` stands 30.7% (inactive); under `CC(Cc1ccc2c(c1)OCO2)NO` (centres undefined), -3.95% (inactive). Still for that read-out and setting: for `Clc1ccccc1N1CCNCC1` the value was 28.8% (inactive); for `CCC(=O)O[C@@H]1C=C2CCC3C(CCC4(C)C3CC[C@@H]4OC(=O)CC)C2CC1` (some centres undefined), 6.21% (inactive); for `CCNc1nc(Cl)nc(NCC)n1`, 8.37% (inactive).

For the molecule `C[C@@]12OC(=O)[C@]1([C@@H](O)[C@@H]1C=CCCC1)NC(=O)[C@H]2CCCl`, the Potency is 2.73 µM (active). `CCCN1CCO[C@@H]2c3cc(O)ccc3OC[C@@H]21`: the activation is 15.2% (inactive). On the same count and under the same terms, under `C[C@]12CC[C@H]3[C@@H](CC=C4C[C@@H](O)CC[C@@]43C)[C@@H]1CC[C@@H]2O` stands -16.7% (inactive); under `CCCCC(CC)COC(=O)c1ccccc1C(=O)OCC(CC)CCCC` (centres undefined), 0% (inactive).

For `CC1COC2(c3ccccc3Cl)c3cc(Cl)ccc3NC(=O)CN12` (centres undefined), the activation is 28.5% (inactive). Turning to `c1cc2c(c(N3CCNCC3)c1)OCCO2`, the activation is -12.6% (inactive). Regarding `CC[N+]1(CC)CCC(OC(=O)C(O)(c2ccccc2)c2ccccc2)C1` (centres undefined), the activation was -15.3% (inactive). On the same count and under the same terms, for `CN1CC[C@]23c4c5ccc(O)c4O[C@H]2[C@@H](O)CC[C@H]3[C@H]1C5` the value was 14.1% (inactive); for `COCC(=O)N(c1c(C)cccc1C)C(C)C(=O)OC` (centres undefined), 18.6% (inactive). Regarding `COP(=S)(OC)SCN1C(=O)c2ccccc2C1=O`, the Potency was 21.9 µM (active). As to `CC(Cc1ccccc1)NCc1ccccc1Cl` (centres undefined), the activation was 16.4% (inactive).

With `CC(C)Oc1cccc(NC(=O)c2ccccc2C(F)(F)F)c1`, the activation is -17.6% (inactive).
